According to PubChem BioAssay AID1159580 (chemical genetic matrix, 2015):
Screen size: about 5,500 compounds; about 2,000 (36%) were called active. Roughly 18% stayed inconclusive and do not appear here. Rule as the data show it: active = normalized growth mostly below about 0.91 (no sharp cut-off); inconclusive = no clear call, values can overlap the other calls; inactive = mostly above about 0.92. Some of the results follow.

Assay: chemical genetic growth profiling, strain panel (AID 1159580);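 also: tested at 20 µM; growth read once vehicle control cultures reached saturation at 30 °C; 1 = growth at the plate median or of vehicle wells; lower values mean less growth of the strain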
Conditions: growth OD

Measured: normalized growth

CN[C@@H]1C(O)[C@@H](O[C@@H]2[C@@H](O)[C@H](O[C@H]3OC(CN)=CC[C@H]3N)[C@@H](N)C[C@H]2N)OC[C@]1(C)O (some centres undefined)
inactive: S. cerevisiae deletion strains, locus YJR075W, strain HOC1, stronger effect = lower value 1.02 | S. cerevisiae deletion strains, locus YKL009W, strain mrt4, stronger effect = lower value 1.01 | S. cerevisiae deletion strains, locus YKL068W, stronger effect = lower value 0.996 | S. cerevisiae deletion strains, locus YKL085W, strain MDH1 (second series), stronger effect = lower value 1 | S. cerevisiae deletion strains, locus YKL085W, strain MDH1, stronger effect = lower value 1 | S. cerevisiae deletion strains, locus YKL160W, strain elf1, stronger effect = lower value 1.02 | S. cerevisiae deletion strains, locus YKL190W, strain CNB1, stronger effect = lower value 1.02 | S. cerevisiae deletion strains, locus YKR001C, strain vps1, stronger effect = lower value 0.993 | S. cerevisiae deletion strains, locus YKR026C, strain gcn3, stronger effect = lower value 1 | S. cerevisiae deletion strains, locus YKR091W, strain srl3, stronger effect = lower value 1.01 | S. cerevisiae deletion strains, locus YLL001W, strain dnm1, stronger effect = lower value 1.03 | S. cerevisiae deletion strains, locus YLL026W, stronger effect = lower value 1.02 | S. cerevisiae deletion strains, locus YLL041C, strain sdh2, stronger effect = lower value 1.02 | S. cerevisiae deletion strains, locus YLR027C, strain aat2, stronger effect = lower value 1.02 | S. cerevisiae deletion strains, locus YLR039C, strain RIC1, stronger effect = lower value 1.13 | S. cerevisiae deletion strains, locus YLR058C, strain SHM2, stronger effect = lower value 1.02 | S. cerevisiae deletion strains, locus YLR102C, strain apc9, stronger effect = lower value 0.993 | S. cerevisiae deletion strains, locus YLR113W, strain HOG1, stronger effect = lower value 0.949 | S. cerevisiae deletion strains, locus YLR221C, strain rsa3, stronger effect = lower value 0.984 | S. cerevisiae deletion strains, locus YLR258W, strain gsy2, stronger effect = lower value 1.01 | S. cerevisiae deletion strains, locus YLR262C, strain YPT6 (second series), stronger effect = lower value 1.03 | S. cerevisiae deletion strains, locus YLR262C, strain YPT6, stronger effect = lower value 1.09 | S. cerevisiae deletion strains, locus YLR268W, strain sec22, stronger effect = lower value 1.01 | S. cerevisiae deletion strains, locus YLR320W, strain mms22, stronger effect = lower value 0.988 | S. cerevisiae deletion strains, locus YLR330W, strain CHS5, stronger effect = lower value 1.01 | S. cerevisiae deletion strains, locus YLR342W, strain FKS1 (second series), stronger effect = lower value 1.05 | S. cerevisiae deletion strains, locus YLR342W, strain FKS1, stronger effect = lower value 1.02 | S. cerevisiae deletion strains, locus YLR357W, strain rsc2, stronger effect = lower value 1.03 | S. cerevisiae deletion strains, locus YLR370C, strain arc18, stronger effect = lower value 1.02 | S. cerevisiae deletion strains, locus YLR371W, strain rom2, stronger effect = lower value 0.995 | S. cerevisiae deletion strains, locus YLR384C, strain iki3, stronger effect = lower value 1.01 | S. cerevisiae deletion strains, locus YLR418C, strain cdc73, stronger effect = lower value 1.02 | S. cerevisiae deletion strains, locus YML016C, strain PPZ1, stronger effect = lower value 1.02 | S. cerevisiae deletion strains, locus YML120C, strain ndi1, stronger effect = lower value 1.02 | S. cerevisiae deletion strains, locus YML124C, strain tub3, stronger effect = lower value 0.991 | S. cerevisiae deletion strains, locus YMR058W, strain fet3, stronger effect = lower value 1.03 | S. cerevisiae deletion strains, locus YMR078C, strain ctf18, stronger effect = lower value 0.996 | S. cerevisiae deletion strains, locus YMR125W, strain sto1, stronger effect = lower value 1 | S. cerevisiae deletion strains, locus YMR129W, stronger effect = lower value 1.01 | S. cerevisiae deletion strains, locus YMR205C, strain PFK2, stronger effect = lower value 1.02 | S. cerevisiae deletion strains, locus YMR223W, strain ubp8, stronger effect = lower value 1 | S. cerevisiae deletion strains, locus YMR231W, strain pep5, stronger effect = lower value 1 | S. cerevisiae deletion strains, locus YMR263W, strain SAP30, stronger effect = lower value 1.05 | S. cerevisiae deletion strains, locus YMR307W, strain GAS1, stronger effect = lower value 1.01 | S. cerevisiae deletion strains, locus YNL067W, strain RPL9B, stronger effect = lower value 1.04 | S. cerevisiae deletion strains, locus YNL071W, strain lat1, stronger effect = lower value 1.02 | S. cerevisiae deletion strains, locus YNL128W, strain TEP1, stronger effect = lower value 1.04 | S. cerevisiae deletion strains, locus YNL153C, strain GIM3, stronger effect = lower value 1.03 | S. cerevisiae deletion strains, locus YNL183C, strain NPR1, stronger effect = lower value 0.93 | S. cerevisiae deletion strains, locus YNL209W, strain ssb2, stronger effect = lower value 1.01 | S. cerevisiae deletion strains, locus YNL233W, strain BNI4, stronger effect = lower value 1.02 | S. cerevisiae deletion strains, locus YNL248C, strain rpa49, stronger effect = lower value 0.992 | S. cerevisiae deletion strains, locus YNL250W, strain rad50, stronger effect = lower value 1 | S. cerevisiae deletion strains, locus YNL271C, strain bni1, stronger effect = lower value 1 | S. cerevisiae deletion strains, locus YNL298W, strain CLA4, stronger effect = lower value 1 | S. cerevisiae deletion strains, locus YNL307C, strain MCK1, stronger effect = lower value 0.999 | S. cerevisiae deletion strains, locus YNL322C, strain KRE1 (second series), stronger effect = lower value 0.996 | S. cerevisiae deletion strains, locus YNL322C, strain KRE1, stronger effect = lower value 1.02 | S. cerevisiae deletion strains, locus YNR049C, strain mso1, stronger effect = lower value 1.04 | S. cerevisiae deletion strains, locus YNR052C, strain pop2, stronger effect = lower value 0.987 | S. cerevisiae deletion strains, locus YOL006C, strain TOP1, stronger effect = lower value 1.19 | S. cerevisiae deletion strains, locus YOL012C, strain htz1 2.02 | S. cerevisiae deletion strains, locus YOL147C, strain pex11, stronger effect = lower value 0.986 | S. cerevisiae deletion strains, locus YOR001W, strain rrp6, stronger effect = lower value 1.03 | S. cerevisiae deletion strains, locus YOR061W, strain CKA2, stronger effect = lower value 1.02 | S. cerevisiae deletion strains, locus YOR070C, strain gyp1, stronger effect = lower value 1 | S. cerevisiae deletion strains, locus YOR080W, strain dia2, stronger effect = lower value 1 | S. cerevisiae deletion strains, locus YOR083W, strain WHI5, stronger effect = lower value 0.992 | S. cerevisiae deletion strains, locus YOR106W, strain vam3, stronger effect = lower value 1.03 | S. cerevisiae deletion strains, locus YOR136W, strain idh2, stronger effect = lower value 0.991 | S. cerevisiae deletion strains, locus YOR144C, strain elg1, stronger effect = lower value 0.991 | S. cerevisiae deletion strains, locus YOR184W, strain ser1, stronger effect = lower value 1.01 | S. cerevisiae deletion strains, locus YOR231W, strain MKK1, stronger effect = lower value 0.952 | S. cerevisiae deletion strains, locus YOR265W, strain rbl2, stronger effect = lower value 1 | S. cerevisiae deletion strains, locus YOR270C, strain vph1, stronger effect = lower value 1.05 | S. cerevisiae deletion strains, locus YOR290C, strain snf2, stronger effect = lower value 0.979 | S. cerevisiae deletion strains, locus YPL051W, strain arl3, stronger effect = lower value 1.01 | S. cerevisiae deletion strains, locus YPL055C, strain LGE1, stronger effect = lower value 1.09 | S. cerevisiae deletion strains, locus YPL078C, strain atp4, stronger effect = lower value 1.03 | S. cerevisiae deletion strains, locus YPL106C, strain sse1, stronger effect = lower value 1.02 | S. cerevisiae deletion strains, locus YPL240C, strain hsp82, stronger effect = lower value 1.01 | S. cerevisiae deletion strains, locus YPL256C, strain CLN2, stronger effect = lower value 0.96 | S. cerevisiae deletion strains, locus YPR119W, strain clb2, stronger effect = lower value 0.984 | S. cerevisiae deletion strains, locus YPR141C, strain kar3, stronger effect = lower value 1 | S. cerevisiae deletion strains, locus YPR163C, strain tif3, stronger effect = lower value 0.966 | S. cerevisiae deletion strains, locus YPR167C, strain met16, stronger effect = lower value 0.999 | S. cerevisiae deletion strains, strain wtn01, stronger effect = lower value 1.01 | S. cerevisiae strains, strain wild type, stronger effect = lower value 1.01
active: S. cerevisiae deletion strains, locus YOR069W, strain VPS5, stronger effect = lower value 1.11 [resistant]
